# Source: PubChem BioAssay (National Center for Advancing Translational Sciences (NCATS))
# Compounds with a hit are over-represented: about 2.8% of the library has one in this group of screens.
# Pol beta inh: DNA polymerase beta (human) inhibition; P06746; Pol beta primer extension/strand displacement, fluorescence kinetic; Potency, µM (series often up to 114 µM), without a hit: at the top dose activity change, negative = inhibition, actives largely listed as inhibitors; hit rate 1.3% among 340,000; AID 485314; further: potency means the concentration at half of the fitted maximal effect; on the % scale 0 is the no-effect control and ±100 the full control effect
#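 Homogeneous kinetic assay of primer extension and strand displacement by 10 nM Pol beta, preincubated 15 min at room temperature with compound before 50 nM substrate (final) was added. Read at 0 and 10 min; four-parameter Hill fit.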
# WRN helicase inh: inhibitors of human WRN helicase | hit rate 0.46% among 360,000 | Potency, µM (doses to about 114 µM), for inactives: at the highest dose activity change, negative = inhibition, most hits filed as inhibitors | WRN helicase unwinding, fluorescent forked duplex, kinetic; further: potency means the concentration at half of the fitted maximal effect; on the % scale 0 is the no-effect control and ±100 the full control effect; nearly all actives have a fitted effect of over 55% in size
#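 Kinetic fluorescence helicase assay: unwinding of a quenched forked DNA duplex (100 nM final) with 2 mM ATP final raises red fluorescence (525/598 nm). Compounds sat 15 min at room temperature with 20 nM WRN beforehand.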
# Pol kappa inh-1: DNA polymerase kappa (human) inhibition. purified Pol kappa, fluorescent DNA synthesis assay, 10 min. Potency, µM (titrated, usually from 107 µM), without a hit: top-dose activity, negative = inhibition, usual class: inhibitors. hit rate 0.53% among 400,000. AID 588579; further: potency means the concentration at half of the fitted maximal effect; on the % scale 0 is the no-effect control and ±100 the full control effect
#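 50 nM final substrate added after 15 min RT preincubation of 10 nM Pol kappa with compound; fluorescence read at 0 and 10 min.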
# POLI inh: blocks human DNA polymerase iota activity. Pol iota fluorescent replication assay, 10 min. hit rate 1% among 390,000. AID 588590. Potency, µM (doses to about 115 µM), inactives show top-dose activity, negative = inhibition, actives largely listed as inhibitors. Q9UNA4; further: potency means the concentration at half of the fitted maximal effect
# Target sequence (Q9UNA4 whole entry, looked up): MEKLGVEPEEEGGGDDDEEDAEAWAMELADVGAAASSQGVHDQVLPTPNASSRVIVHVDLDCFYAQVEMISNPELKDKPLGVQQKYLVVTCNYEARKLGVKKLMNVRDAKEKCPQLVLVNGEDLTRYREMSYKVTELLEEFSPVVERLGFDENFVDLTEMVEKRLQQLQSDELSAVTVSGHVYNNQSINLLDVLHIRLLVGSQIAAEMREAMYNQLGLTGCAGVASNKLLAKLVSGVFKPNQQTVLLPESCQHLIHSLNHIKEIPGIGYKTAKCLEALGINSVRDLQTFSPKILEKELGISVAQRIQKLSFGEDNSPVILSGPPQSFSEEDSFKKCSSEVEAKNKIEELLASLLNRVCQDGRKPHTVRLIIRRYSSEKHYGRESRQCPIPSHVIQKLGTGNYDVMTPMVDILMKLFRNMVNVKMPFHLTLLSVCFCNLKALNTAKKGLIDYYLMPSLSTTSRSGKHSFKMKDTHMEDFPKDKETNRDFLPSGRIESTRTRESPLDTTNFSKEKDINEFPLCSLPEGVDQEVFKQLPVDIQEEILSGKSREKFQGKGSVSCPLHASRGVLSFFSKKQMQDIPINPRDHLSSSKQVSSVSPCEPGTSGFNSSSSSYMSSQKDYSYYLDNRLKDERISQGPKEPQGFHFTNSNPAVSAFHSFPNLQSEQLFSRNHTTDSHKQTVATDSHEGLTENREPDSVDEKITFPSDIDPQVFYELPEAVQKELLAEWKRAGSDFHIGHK
#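 Pol iota at 10 nM preincubated 15 min with compounds at room temperature; reaction started with fluorescent substrate, 50 nM final. Fluorescence read kinetically at 0 and 10 min; buffer-only wells as negative control.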
# PI5P4Ka inh: blocks human PI5P4K alpha kinase activity; P48426; PI5P4Kalpha enzyme, ADP-Glo luminescence, 60 min; hits give low values; max response, %; hit rate 1.2% among 330,000; AID 652105; active means max response of -50% or lower; inconclusive means between -30% and -50%; inactive means -30% or higher; further: value at the top dose of about 77 µM; on the % scale 0 is the no-effect control and ±100 the full control effect
#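 Human PI5P4Kalpha with substrate in 0.038 M HEPES pH 7.4, 0.28 mM EGTA, 0.1% CHAPS, 5% DMSO; reaction started with 5 microM ATP (final), 60 min at room temperature. ADP formed read by ADP-Glo luminescence.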
# Pol eta inh-1: blocks human DNA polymerase eta activity; Q9Y253; recombinant Pol eta, fluorescent DNA replication assay; Potency, µM (doses to about 114 µM), without a hit: at the top dose activity change, negative = inhibition, usual class: inhibitors; hit rate 1.2% among 390,000; AID 588591; further: potency means the concentration at half of the fitted maximal effect; on the % scale 0 is the no-effect control and ±100 the full control effect
#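 Fluorescent replication assay: 50 nM final substrate added after a 15 min room-temperature compound preincubation with 10 nM enzyme. Signal taken at 0 min and again at 10 min.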
# PGK validate: blocks T. brucei phosphoglycerate kinase; shares compounds with Pol kappa inh-1; TbPGK coupled GAPDH assay, Kinase-Glo luminescence; Potency, µM (titrated, usually from 57.5 µM), for the others: top-dose activity change, negative = inhibition, actives largely listed as inhibitors; hit rate 79% among 500; AID 686980; further: potency means the concentration at half of the fitted maximal effect; on the % scale 0 is the no-effect control and ±100 the full control effect; nearly all actives have a fitted effect of over 65% in size
# POLI cherry-pick: Human Pol iota inhibitor confirmatory assay; shares compounds with Pol kappa inh-1; Pol iota primer extension, TAMRA/BHQ fluorescence; Potency, µM, usual class: inhibitors; hit rate 77% among 1,500; AID 720496; further: potency means the concentration at half of the fitted maximal effect
# Pol kappa inh-2: Pol kappa (human) inhibition, cherry-pick confirmation. shares compounds with Pol eta inh-1. purified Pol-kappa, fluorescent strand-displacement substrate. Potency, µM, most hits filed as inhibitors. hit rate 76% among 920; further: potency means the concentration at half of the fitted maximal effect
# Pol eta inh-2: confirmation of human DNA polymerase eta inhibitors. hit rate 64% among 2,600. shares compounds with Pol eta inh-1. AID 720502. Pol eta primer extension, TAMRA/BHQ fluorescence, 10 min. Potency, µM, most hits filed as inhibitors; further: potency means the concentration at half of the fitted maximal effect
# * hit, by the source's call; ? = inconclusive; . = not tested or not shown; [ ] = dose if it differs, or a comment. Unless noted, the call rests on the fitted dose curve; in most records, active means well fitted curve in the direction sought with a large enough effect; inconclusive means small, poorly fitted or top-dose-only effect, or another doubt; inactive means no such curve, though single readings can be large; an effect the other way counts as inactive or inconclusive.
SMILES,Pol beta inh,WRN helicase inh,Pol kappa inh-1,POLI inh,PI5P4Ka inh,Pol eta inh-1,POLI cherry-pick,Pol eta inh-2,others
C(=C\c1ccnc2ccccc12)/c1ccnc2ccccc12,.,.,5.4%,1.9%,.,.,.,.,
CN1C(=O)/C(=C/c2ccc(C(=O)Nc3ccc(O)cc3C(=O)O)cc2)SC1=S,?,-2.2%,-8.9%,?,?,22.4µM*,75.2*,42.6*,
Cc1cc(C)c(Nc2cc(S(=O)(=O)O)c(N)c3c2C(=O)c2ccccc2C3=O)c(C)c1,20µM*,56.2µM*,?,?,-61.3*,17.8µM*,.,?,PGK validate=29.1µM*;Pol kappa inh-2=33.6*
O=C(COc1ccc(/C=N/NC(=O)c2ccccc2O)cc1)Nc1ccccc1,17.8µM*,-35.6%,?,?,-14.1,?,.,.,PGK validate=14.6µM*;Pol kappa inh-2=47.4*
CCCCCCCCCCCCCCCCCCNc1ccn(C2OC(COP(=O)(O)OCC3OC(n4cc(F)c(=O)[nH]c4=O)CC3O)C(O)C2O)c(=O)n1 (stereo unspecified),.,39.8µM*,44.7µM*,17.8µM*,-69.4*,14.1µM*,42.3*,42.6*,Pol kappa inh-2=26.7*
O=C(Nc1ccc(-c2nc3ncccc3o2)cc1)c1ccc([N+](=O)[O-])o1,50.1µM*,-2.0%[11.6 µM],-9.2%,?,-1.1,11.2µM*,75.2*,75.7*,
CCn1cc(C(=O)O)c(=O)c2cc(F)c(N/N=C/c3ccccc3)cc21,?,-31.8%,-25.7%,?,2.2,2.51µM*,84.4*,2.69*,
CCOC(=O)C1CCN(C(=O)Cn2nc(C)n3c(cc4sccc43)c2=O)CC1,23.9%,.,8.4%,24.5%,.,-2.0%,.,.,
NC(=O)CCN1CCN(C(=O)c2ccc3nc(Cc4cccc(Cl)c4)oc3c2)CC1,1.6%,-12.8%,-17.2%,-0.4%,0.0,-15.9%,.,.,
CCc1cccc2c(C(O)(c3c[nH]c4c(CC)cccc34)c3c[nH]c4c(CC)cccc34)c[nH]c12,.,.,-3.7%,7.3%,.,.,.,.,
O=C(Nc1cccc(-c2nc3ccccc3s2)c1)c1cc(=O)c2ccccc2o1,?,-16.9%[11.6 µM],-11.9%,34.1%,-11.2,?,?,.,
O=C(C[n+]1cccc(Br)c1)c1ccc(O)c(O)c1,.,.,-31.7%,?,.,.,.,.,
Oc1ccc(CNc2cccnc2)c2cccnc12,.,.,.,.,.,.,?,.,
Cc1ccccc1S(=O)(=O)Cc1ccc(C(=O)NCc2ccccc2Cl)o1,-0.1%,.,-3.9%,17.6%,.,-4.4%,.,.,
N#C/C(=C\c1ccc(OCc2ccccc2)cc1)C(=O)Nc1ccc(C(=O)O)cc1,2.2%,-4.0%,-5.7%,?,-12.3,-16.5%,.,.,
Cn1c(SCC(=O)Nc2cccc(C(=O)O)c2)nnc1-c1cc2cc(Br)ccc2o1,?,-7.0%[11.6 µM],-16.5%,?,-8.6,?,?,?,
CN1\C(=C/C=C/C=C/C=[N+](C)C)C(C)(C)c2ccccc21,15.8µM*,4.23µM*,50.1µM*,17.8µM*,?,39.8µM*,37.7*,33.8*,Pol kappa inh-2=37.7*
COc1cc(/C=C2\SC(=O)N(CC(=O)Nc3ccc(C)cc3)C2=O)cc(Cl)c1OCC(=O)O,50.1µM*,50.1µM*,?,20µM*,-17.4,?,4.23*,?,PGK validate=5.8µM*
O=C(O)c1cc(O)c2c(c1)C(=O)c1cccc(O)c1C2=O,11.2µM*,26.7µM*,50.1µM*,39.8µM*,-91.3*,50.1µM*,67*,75.7*,Pol kappa inh-2=47.4*
Cc1occc1C(=O)N/N=C/c1ccc(N(C)C)cc1,-0.3%,-4.8%,0.8%,5.7%,?,-20.2%,.,.,PGK validate=10.3µM*
O=C(NCCS(=O)(=O)N1CCN(c2ccc(F)cc2)CC1)c1cccc(C(F)(F)F)c1,3.9%,.,-13.6%[60.1 µM],-17.4%,.,-6.8%,.,.,
C=CCN(c1ccccc1)S(=O)(=O)c1cccc(C(=O)O)c1,3.1%,4.2%,4.1%,-0.6%,-0.8,-10.1%,.,.,
COc1cc(Cl)c(C)cc1NC(=O)c1cc2c(s1)-c1c(C)cccc1OC2,2.7%,.,-8.9%,2.2%,.,-7.3%,.,.,
COc1ccccc1C(CCN(Cc1cccs1)C(C)=O)c1ccco1 (stereo unspecified),28.2µM*,?,-36.2%,22.4µM*,-21.9,25.1µM*,?,75.7*,
O=C1CC(c2ccco2)CC(O)=C1C=Nc1cc(Cl)ccc1Cl (stereo unspecified),39.8µM*,?,?,22.4µM*,?,?,67*,60.1*,Pol kappa inh-2=75.2*
SMILES,Pol beta inh,WRN helicase inh,Pol kappa inh-1,POLI inh,PI5P4Ka inh,Pol eta inh-1,POLI cherry-pick,Pol eta inh-2,others
Cc1ccccc1-c1n[nH]c(=S)o1,6.0%,-8.9%,-18.1%,-4.1%,-17.8,0.6%,.,.,
Cc1[nH]c2ccccc2c1C(=O)COC(=O)c1ccccc1SCC(=O)N1CCCC1,.,.,2.9%,-15.8%,.,.,.,.,
O=C(Cc1cccs1)OCC(=O)c1ccco1,14.1µM*,?,25.1µM*,?,?,8.91µM*,75.2*,60.1*,
CN(C)C(=O)COC(=O)c1ccc(S(=O)(=O)NCc2ccco2)cc1,25.1µM*,-3.8%[11.6 µM],?,?,-16.8,22.4µM*,59.7*,37.9*,
N/C(=N\OC(=O)c1ccc2ccccc2c1)c1ccccn1,1.2%,-2.1%,5.1%,10.6%,-18.4,-12.5%,.,.,PGK validate=?
O=C(CSc1nnc(C2CC2)n1C1CC1)c1ccc(F)c(F)c1,.,1.6%,-0.4%,6.3%,-9.1,1.4%,.,.,
COc1cc(Cl)c(C)cc1NC(=O)CSc1ncc(S(=O)(=O)c2ccc(C(C)(C)C)cc2)c(=O)[nH]1,10µM*,.,?,?,.,10µM*,21.2*,30.1*,PGK validate=20.6µM*
Cc1nc2sc(-c3ccccc3)cc2c(=O)n1N,10.9%,-11.3%,-13.7%,-10.0%,?,0.2%,.,.,PGK validate=16.3µM*
CCN1C(=C(C#N)C#N)C=Cc2cc(C)ccc21,-25.8%,-2.5%,-3.0%,27.9%,1.2,-19.6%,.,.,
